Measurements from PubChem BioAssay (Tox21).
Inconclusive results are not listed. Activity calls are given as the source filed them. Unless noted, calls come from the whole dose curve; as a rule, active = well fitted curve in the direction sought with a large enough effect in the repeat runs; inconclusive = weak or mixed curves; inactive = no such curve, though single readings can be large; an effect the other way counts as inactive or inconclusive. Where a SMILES comes first, the peptide text is derived from it. [ ]: non-standard residue; d: D form. pGlu = O=C1CC[C@@H](C(=O)O)N1

Experiments:
[1] = qHTS assay to identify small molecule agonists of the hypoxia (HIF-1) signaling pathway (AID 1224846; active = well fitted activation curve with a large enough effect in the signal ratio in the repeat runs, not every such curve was filed as active; the % refers to the signal ratio); conditions: HRE-bla ME-180 cells, beta-lactamase ratio, 17 h; series mostly up to 76.8 µM
Procedure, shortened: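 Steps: seed ME-180 HRE-bla cells (2,000/well, 0.5% dialyzed FBS); incubate 5 hrs at 37C; pin-transfer compounds or DMSO; incubate 17 hrs; add LiveBLAzer B/G substrate CCF4-AM; measure reporter activation by FRET.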

[2] = qHTS assay to identify small molecule agonists of H2AX - cell viability counter screen (AID 1224847; calls by dose curve; note: top concentration of the series differs between compounds; nearly all actives have a fitted effect of over 30% in size); conditions: CHO-K1 viability, CellTiter-Glo luminescence, 3 h; series mostly up to 154 µM
Procedure, shortened: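 Wild-type CHO-K1 cells (10% FBS medium) were plated overnight at 37C, exposed to compounds at 15 concentrations for 3 hr at 37C (0.76% DMSO final), and viability was read as CellTiter-Glo luminescence after 30 min at room temperature.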

[3] = qHTS assay to identify small molecule antagonists of the estrogen related receptor (ERR) signaling pathway from Tox21 library (AID 1224848); conditions: ERR reporter cell line, luciferase antagonist mode, 18 h; series mostly up to 92.4 µM; note: nearly all actives have a fitted effect of over 50% in size
Procedure, shortened: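 Luminescent reporter read-out (ONE-Glo) from NTP's ERR cell line after 18 h treatment at 37 C with DMSO-dissolved Tox21 compounds; cells pre-plated 6 h beforehand at 2,000 per well.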

[4] = qHTS assay to identify small molecule agonists of the estrogen related receptor (ERR) signaling pathway from Tox21 library (AID 1224849; calls by dose curve; note: nearly all actives have a fitted effect of over 15% in size); conditions: ERR reporter cell line, ONE-Glo luciferase, 18 h; series mostly up to 92.4 µM
Procedure, shortened: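 Agonist signal is luciferase luminescence from an ERR reporter cell line treated 18 h at 37 C with DMSO-dissolved compounds, read 30 min after ONE-Glo addition at room temperature.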

[5] = qHTS RealTime-Glo MT Cell Viability Assay in HepG2 cells - 24 hour (AID 1224867); conditions: RealTime-Glo luminescence; series mostly up to 76.8 µM; note: nearly all actives have a fitted effect of over 50% in size
Procedure, shortened: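 HepG2 cells were seeded at 600 cells/well together with NanoLuc luciferase and a cell-permeant prosubstrate, preincubated 5 h at 37 C/5% CO2, then pin-dosed with compounds in DMSO. Nonlytic luminescence from viable cells was read at each time point.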

[6] = qHTS RealTime-Glo MT Cell Viability Assay in HEK293 cells - 32 hour (AID 1224868); conditions: RealTime-Glo luminescence; series mostly up to 76.8 µM; note: top concentration of the series differs between compounds; nearly all actives have a fitted effect of over 50% in size
Procedure, shortened: (§1)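 HEK293 cells were seeded at 600 cells/well together with NanoLuc luciferase and cell-permeant prosubstrate, preincubated 5 h at 37 C/5% CO2, then given compound in DMSO by pintool. Luminescence from viable-cell prosubstrate reduction was read repeatedly over 40 h.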

[7] = A CellTox Green Cytotoxicity Assay to monitor cytotoxicity in HEK293 cells - 0 hour (AID 1224869); conditions: CellTox Green fluorescence; series mostly up to 76.8 µM; note: nearly all actives have a fitted effect of over 50% in size
Procedure, shortened: (§2)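 Cytotoxicity was tracked continuously in HEK293 cells by a DNA-binding dye excluded from viable cells. Compounds were transferred in DMSO 5 h after seeding; fluorescence was recorded at intervals up to 40 h.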

[8] = qHTS RealTime-Glo MT Cell Viability Assay in HepG2 cells - 40 hour (AID 1224870); conditions: RealTime-Glo luminescence; series mostly up to 76.8 µM; note: nearly all actives have a fitted effect of over 50% in size
Procedure, shortened: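 HepG2 cells (600/well) mixed with RealTime-Glo MT reagent, settled 5 h at 37 C/5% CO2 before compound addition. Nonlytic NanoLuc luminescence from viable-cell prosubstrate reduction read repeatedly during 40 h treatment at 37 C.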

[9] = A CellTox Green Cytotoxicity Assay to monitor cytotoxicity in HEK293 cells - 40 hour (AID 1224871); conditions: CellTox Green fluorescence; series mostly up to 76.8 µM; note: nearly all actives have a fitted effect of over 45% in size; note: potency is the fitted concentration of half-maximal effect
Procedure, shortened: as §2

[10] = qHTS RealTime-Glo MT Cell Viability Assay in HEK293 cells - 16 hour (AID 1224872); conditions: RealTime-Glo luminescence; series mostly up to 76.8 µM
Procedure, shortened: as §1
% is set by controls: 0 for no effect and ±100 for the full control effect.

FB(F)F
inactive: outcome [1] | outcome [2] | Potency [3] | outcome [4] | outcome [5] | Potency [6] | outcome [7] | Potency [8] | Potency [9] | Potency [10]

c1ccc(CCc2ccccc2)cc1
active: Potency [9] 38.9 µM
inactive: outcome [1] | outcome [2] | Potency [3] | outcome [4] | outcome [5] | Potency [6] | outcome [7] | Potency [8] | Potency [10]

CC[C@H]1OC(=O)[C@H](C)[C@@H](O[C@H]2C[C@@](C)(OC)[C@@H](O)[C@H](C)O2)[C@H](C)[C@@H](O[C@@H]2O[C@H](C)C[C@H](N(C)C)[C@H]2O)[C@](C)(OC)C[C@@H](C)C(=O)[C@H](C)[C@@H](O)[C@]1(C)O
inactive: outcome [1] | outcome [2] | Potency [3] | outcome [4] | outcome [5] | Potency [6] | outcome [7] | Potency [8] | Potency [9] | Potency [10]

Clc1cc(Cl)c(Cl)nc1Cl
inactive: outcome [1] | outcome [2] | Potency [3] | outcome [4] | outcome [5] | Potency [6] | outcome [7] | Potency [8] | Potency [9] | Potency [10]

O=C(O)CC(C(=O)O)S(=O)(=O)O (centres undefined)
inactive: outcome [1] | outcome [2] | Potency [3] | outcome [4] | outcome [5] | Potency [6] | outcome [7] | Potency [8] | Potency [9] | Potency [10]

CCOC(=O)OC(C)OC1=C(C(=O)Nc2ccccn2)N(C)S(=O)(=O)c2ccccc21 (centres undefined)
inactive: outcome [1] | outcome [2] | Potency [3] | outcome [4] | outcome [5] | Potency [6] | outcome [7] | Potency [8] | Potency [9] | Potency [10]

CCC(C(=O)NC(=O)NC(C)=O)c1ccccc1 (centres undefined)
inactive: outcome [1] | outcome [2] | Potency [3] | outcome [4] | outcome [5] | Potency [6] | outcome [7] | Potency [8] | Potency [9] | Potency [10]

CCCCN1C=CN(C)C1
inactive: activation [1] -0.256% [at 15.8 µM] | activity change, negative = cytotoxicity [2] -1.83% [at 31.6 µM] | activity, negative = inhibition [3] 18.5% [at 19 µM] | activity change, positive = activation [4] 9.96% [at 19 µM] | activity change, negative = cytotoxicity [5] 3.12% [at 15.8 µM] | activity change, negative = cytotoxic [6] 8.51% [at 15.8 µM] | cytotoxicity [7] -3.75% [at 15.8 µM] | activity change, negative = cytotoxic [8] -0.384% [at 15.8 µM] | cytotoxicity increase [9] -12.1% [at 15.8 µM] | activity change, negative = cytotoxicity [10] 5.82% [at 15.8 µM]

C=COCC1CCC(COC=C)CC1 (centres undefined)
inactive: outcome [1] | outcome [2] | Potency [3] | outcome [4] | outcome [5] | Potency [6] | outcome [7] | Potency [8] | Potency [9]

CCOCC(C)O (centres undefined)
inactive: outcome [1] | outcome [2] | Potency [3] | outcome [4] | outcome [5] | Potency [6] | Potency [8] | Potency [9] | Potency [10]

CCCCCC(=O)OCCc1ccccc1
inactive: outcome [1] | outcome [2] | Potency [3] | outcome [4] | outcome [5] | Potency [6] | Potency [8] | Potency [9] | Potency [10]

Cc1cccc(C)c1NC(=O)CC12CCCN1CCC2
inactive: outcome [1] | outcome [2] | Potency [3] | outcome [4] | outcome [5] | Potency [6] | outcome [7] | Potency [8] | Potency [9] | Potency [10]

Nc1ccn([C@@H]2O[C@H](CO)[C@@H](O)C2O)c(=O)n1 (some centres undefined)
inactive: outcome [1] | outcome [2] | Potency [3] | outcome [4] | outcome [5] | Potency [6] | outcome [7] | Potency [8] | Potency [9] | Potency [10]

CCNC(=O)[C@@H]1CCCN1C(=O)[C@H](CCCN=C(N)N)NC(=O)[C@H](CC(C)C)NC(=O)CNC(=O)[C@H](Cc1ccc(O)cc1)NC(=O)[C@H](CO)NC(=O)[C@H](Cc1c[nH]c2ccccc12)NC(=O)[C@H](Cc1cnc[nH]1)NC(=O)[C@@H]1CCC(=O)N1 ([pGlu]HWSYGLRP-NHEt)
inactive: outcome [1] | outcome [2] | Potency [3] | outcome [4] | outcome [5] | Potency [6] | outcome [7] | Potency [8] | Potency [9] | Potency [10]

O=Cc1cccc(Br)c1
inactive: outcome [1] | outcome [2] | Potency [3] | outcome [4] | outcome [5] | Potency [6] | Potency [8] | Potency [9] | Potency [10]

CC(COc1ccccc1)NN (centres undefined)
inactive: outcome [1] | outcome [2] | Potency [3] | outcome [4] | outcome [5] | Potency [6] | outcome [7] | Potency [8] | Potency [9] | Potency [10]

COc1cc(C)nc(-n2nc(C)cc2OC)n1
inactive: outcome [1] | outcome [2] | Potency [3] | outcome [4] | outcome [5] | Potency [6] | outcome [7] | Potency [8] | Potency [9] | Potency [10]

C=CCCCCCCCCC(=O)OCC
inactive: outcome [1] | outcome [2] | Potency [3] | outcome [4] | outcome [5] | Potency [6] | outcome [7] | Potency [8] | Potency [10]

O=CN(CCO)CCO
inactive: outcome [1] | outcome [2] | Potency [3] | outcome [4] | outcome [5] | Potency [6] | outcome [7] | Potency [8] | Potency [9] | Potency [10]

Cc1ccc(C(=O)Nc2ccc(S(=O)(=O)O)c3cc(S(=O)(=O)O)cc(S(=O)(=O)O)c23)cc1NC(=O)c1cccc(NC(=O)Nc2cccc(C(=O)Nc3cc(C(=O)Nc4ccc(S(=O)(=O)O)c5cc(S(=O)(=O)O)cc(S(=O)(=O)O)c45)ccc3C)c2)c1
inactive: outcome [1] | outcome [2] | Potency [3] | outcome [4] | outcome [5] | Potency [6] | Potency [8] | Potency [9] | Potency [10]
